Calls of active or inactive are those of the source.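 Rule for the calls: active = compound whose curve gives half-maximal concentration under 30 µM, top-dose inhibition above a set limit, tight estimate; inactive = the rest.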
Target: Integrin alpha-4 (Homo sapiens) (UniProt P13612)
Experiment: concentration series for VLA-4 modulators – cell-based, U937, HUTS-21 LIBS antibody, flow cytometry, dose response (AID 449766)
Settings: U937 cells, HUTS-21 LIBS mAb binding; series mostly up to 20 µM; inhibition: at the top concentration

Integrin alpha-4 (Homo sapiens), sequence (P13612 whole entry, looked up): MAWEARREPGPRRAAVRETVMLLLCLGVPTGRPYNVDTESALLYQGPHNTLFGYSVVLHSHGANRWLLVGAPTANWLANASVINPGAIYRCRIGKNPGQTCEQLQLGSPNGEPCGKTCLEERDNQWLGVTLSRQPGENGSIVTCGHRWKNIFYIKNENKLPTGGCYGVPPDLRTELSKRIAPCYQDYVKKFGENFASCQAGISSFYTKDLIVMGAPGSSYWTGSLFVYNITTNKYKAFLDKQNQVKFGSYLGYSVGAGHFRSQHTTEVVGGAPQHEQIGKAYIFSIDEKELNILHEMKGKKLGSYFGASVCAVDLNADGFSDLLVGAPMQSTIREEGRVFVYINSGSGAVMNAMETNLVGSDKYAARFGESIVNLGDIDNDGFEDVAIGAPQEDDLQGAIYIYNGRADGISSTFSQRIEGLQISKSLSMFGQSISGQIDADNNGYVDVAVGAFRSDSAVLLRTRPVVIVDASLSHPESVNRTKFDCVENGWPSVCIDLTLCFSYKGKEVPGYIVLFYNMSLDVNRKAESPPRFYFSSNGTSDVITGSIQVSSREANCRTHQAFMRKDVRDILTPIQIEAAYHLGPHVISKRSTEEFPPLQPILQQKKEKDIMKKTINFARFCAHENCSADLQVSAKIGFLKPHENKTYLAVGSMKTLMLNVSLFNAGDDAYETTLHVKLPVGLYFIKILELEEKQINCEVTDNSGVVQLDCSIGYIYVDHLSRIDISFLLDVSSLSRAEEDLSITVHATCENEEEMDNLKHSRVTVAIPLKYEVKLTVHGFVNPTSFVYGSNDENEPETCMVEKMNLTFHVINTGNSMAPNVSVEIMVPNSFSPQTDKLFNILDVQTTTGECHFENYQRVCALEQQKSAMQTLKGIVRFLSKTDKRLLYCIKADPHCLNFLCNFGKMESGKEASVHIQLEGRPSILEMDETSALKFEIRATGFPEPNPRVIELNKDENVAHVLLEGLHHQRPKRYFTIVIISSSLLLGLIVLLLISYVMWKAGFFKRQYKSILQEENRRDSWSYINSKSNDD

inhibition, inactive:
COCCNC(=O)/C(C#N)=C/c1c(F)cccc1Cl 14.6%, CCCCN1C(=O)C(=O)c2cc(Cl)ccc21 7.15%, Cc1ccc(S(=O)(=O)Nc2ccc(N(C)C)cc2)cc1 -2.63%, O=C(Oc1ccc(F)cc1C(=O)/C=C/c1cccs1)c1cccc([N+](=O)[O-])c1 -28.2%, COc1cc(NC(=O)c2cc(S(=O)(=O)N3CCCCC3)ccc2N2CCOCC2)cc(OC)c1 7.5%, COc1cccc(-c2sc3ccc(OC)cc3c2-c2ccc(OCCN3CCCC3)cc2)c1 25.2%, CCOc1cccc(C2CC(=O)Nc3cc(OC)c(OC)cc32)c1 (stereo not given) 10.7%, Nc1cc(S(=O)(=O)Nc2ccc(Br)cc2)ccc1Cl -7.23%, COc1ccccc1-c1sc2cc3c(cc2c1-c1ccc(OCCN2CCCCC2)cc1)OCO3 35.6%, O=C(Nc1ccccc1Cl)c1cc(S(=O)(=O)N2CCCCC2)ccc1N1CCOCC1 -7.81% [at 0.25 µM], COc1ccc(-c2sc3ccccc3c2-c2ccc(OCCN3CCOCC3)cc2)cc1 4.56%, COc1cccc(C2CC(=O)Nc3cc(OC)c(OC)cc32)c1 (stereo not given) -6.66%, Cc1ccc(C(=O)c2cc([N+](=O)[O-])ccc2N2CCOCC2)c(C)c1 27%, CCCCNC(=O)/C(C#N)=C/c1ccc(C(=O)OC)cc1 6.29%, COc1ccc(C2CC(=O)Nc3cc(OC)c(OC)cc32)cc1Br (stereo not given) -5.69%, CC(C)Oc1ccccc1C1CC(=O)Nc2cc3c(cc21)OCO3 (stereo not given) 8.88%, Cc1ccc(NS(=O)(=O)c2ccc(-c3cnc(C4CC4)o3)cc2)c(C)c1 12.3%, COc1ccc(-c2sc3cc4c(cc3c2-c2ccc(OCCN3CCOCC3)cc2)OCO4)cc1 7.5%, COCCNC(=O)/C(C#N)=C/c1cccc(/C=C(\C#N)C(=O)NCCOC)c1 35.2%, COC(=O)[C@@H]1[C@@H](C#N)C2(c3ccccc3-c3ccccc32)N(c2ccc(Cl)cc2)N1C#N 10.6% [at 6.6 µM], Cc1ccc(C(=O)c2cc([N+](=O)[O-])ccc2N2CCOCC2)cc1C 12.6%, CCOc1ccc(S(=O)(=O)Nc2cc(OC)ccc2OC)cc1 -4.93% [at 0.74 µM], COCCNC(=O)/C(C#N)=C/c1ccc(C(=O)O)cc1 6.86%, COc1ccc(C2=Nn3c(nnc3-c3ccc(OC)cc3)SC2)cc1 4.28%, COc1ccc(S(=O)(=O)Nc2c(F)cccc2F)cc1 -2.92%, CCOc1ccc(C(=O)c2cc([N+](=O)[O-])ccc2N2CCOCC2)cc1 10.1%, COc1ccc(C)cc1S(=O)(=O)Nc1cccc(C)c1 1.97%, Nc1cccc(S(=O)(=O)Nc2ccccc2)c1 16.8%, O=C(Nc1ccc(OC(F)F)cc1)c1cc(S(=O)(=O)N2CCCCC2)ccc1N1CCOCC1 8.79%, COc1cc2c(cc1OC)C(c1ccc(Br)cc1)CC(=O)N2 (stereo not given) 3.41%, Nc1ccc(NS(=O)(=O)c2ccccc2)cc1 1.69%, O=C(c1ccccc1)c1cc([N+](=O)[O-])ccc1N1CCOCC1 2.35%, Cc1ccc(C)c(NC(=O)c2cc(S(=O)(=O)N3CCCCC3)ccc2N2CCOCC2)c1 4.56%, CCCOc1ccccc1C1CC(=O)Nc2cc3c(cc21)OCO3 (stereo not given) 20.1%, CCOCCCNC(=O)/C(C#N)=C/c1cc(Br)c(O)c(Br)c1 -4.08%

Reference: PubChem BioAssay AID449766 (NMMLSC, 2010)
